Tau fluor counter: Counterscreen qHTS for Inhibitors of Tau Fibril Formation, Fluorescence Polarization. AID 1463, 2008. 0.93% of 280,000 active. Potency, µM (titrated, usually from 57.7 µM), inactives show at the highest dose activity change, negative = decrease. tau K18 P301L Alexa594 fluorescence, heparin fibrillization; also: % is scaled to controls: 0 for no effect and ±100 for the full control effect; nearly all actives have a fitted effect of over 55% in size
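Human K18 P301L tau (15 uM unlabeled plus 0.24 uM Alexa 594-labeled, final) in 100 mM sodium acetate pH 7 was mixed with compound and 20 uM heparin and incubated 6 hr at 37 C.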
HttQ103 aggreg: qHTS Multiplex Assay to Identify Dual Action Probes in a Cell Model of Huntington: Aggregate Formation (GFP); PC12 HttQ103-GFP aggregates, Acumen cytometry, 40 h; 1.1% of 220,000 active; Potency, µM (highest dose often 46.1 µM), inactives show at the top dose activity change, negative = inhibition, most hits filed as inhibitors; AID 1688, 2009; also: % is scaled to controls: 0 for no effect and ±100 for the full control effect; nearly all actives have a fitted effect of over 60% in size
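Multiplexed with ATP-based cell death, this channel scores GFP aggregates in PC12 cells expressing inducible HTTex1-Q103-GFP. Induction used 100 nM tebufenozide; compounds were tested in concentration series.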
HTT cytoprotect: qHTS Multiplex Assay to Identify Dual Action Probes in a Cell Model of Huntington: Cytoprotection (ATP) | PC12 HTT-Q103 induced, cytoprotection, ATP luminescence, 40 h | Potency, µM (titrated, usually from 56.4 µM), without a hit: cytoprotection (ATP increase), actives largely listed as activators | 0.14% of 230,000 active | AID 1471, 2008; also: % of control where 0% means no effect; nearly all actives have a fitted effect of over 45% in size
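Compounds added alongside 100 nM tebufenozide, which induces toxic Q103 huntingtin exon 1-GFP in stable PC12 cells; surviving cells quantified by luminescent ATP measurement. Medium: phenol red-free DMEM, 5% equine and 5% calf serum.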
Tau fibril FP: qHTS for Inhibitors of Tau Fibril Formation, Fluorescence Polarization | K18 P301L tau heparin fibrillization, Alexa594 FP, 6 h | 0.39% of 280,000 active | Potency, µM (series often up to 57.7 µM), for the others: at the top dose activity, negative = inhibition, usual class: inhibitors; also: % is scaled to controls: 0 for no effect and ±100 for the full control effect; nearly all actives have a fitted effect of over 55% in size
Target sequence (P10636 561-689 P618L limits assumed): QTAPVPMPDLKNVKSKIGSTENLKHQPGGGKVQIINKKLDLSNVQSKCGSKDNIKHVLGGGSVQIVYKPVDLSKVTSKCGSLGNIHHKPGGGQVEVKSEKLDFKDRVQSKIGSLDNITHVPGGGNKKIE
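Steps: dispense K18 P301L tau (15 uM plus 0.24 uM Alexa 594 tracer, final) in pH 7 sodium acetate; add compound; add heparin (20 uM final); incubate 6 hr, 37 C; add ThT (30 uM final); after 1 hr ambient, read FP.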
Tau ThT inhib: qHTS for Inhibitors of Tau Fibril Formation, Thioflavin T Binding | Microtubule-associated protein tau (Homo sapiens), P10636 | recombinant tau K18 P301L (four-repeat tau fragment), heparin-induced fibrillization, ThT fluorescence | Potency, µM (titrated, usually from 57.4 µM), for inactives: at the highest dose activity, negative = inhibition, actives largely listed as inhibitors | 2.1% of 270,000 active; also: % is scaled to controls: 0 for no effect and ±100 for the full control effect; nearly all actives have a fitted effect of over 55% in size
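Recombinant human tau K18 fragment […] carrying P301L, 15 uM unlabeled plus 0.24 uM Alexa 594-labeled, was fibrillized with 20 uM heparin in 100 mM sodium acetate pH 7 for 6 hr at 37 C; 30 uM ThT fluorescence read after 1 hr.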
* marks the source's active call; other numbers are inactive results; ? = inconclusive; . = not tested or not shown; [ ] = dose if it differs, or a comment. This is a sample that favours compounds with a hit; in the whole collection about 3.7% have one here. Calls follow the shape of the dose curve; as a rule, active = well fitted curve in the direction sought with a large enough effect; inconclusive = small, poorly fitted or top-dose-only effect, or another doubt; inactive = no such curve, though single readings can be large; an effect the other way counts as inactive or inconclusive. Potency is read from the fitted curve at half-maximal effect.

SMILES | Tau fluor counter | HttQ103 aggreg | HTT cytoprotect | Tau fibril FP | Tau ThT inhib
Cc1ccc(Cc2cnc(NC(=O)c3ccc4c(c3)CC(c3ccccc3)OC4=O)s2)cc1 (stereo not given) | -14.1% | . | . | -10.3% | -7.9%
Cn1cc(-c2nc3cnc(N4CCNCC4)nc3n(Cc3ccc(F)cc3)c2=O)c2ccccc21 | . | . | -66.5% | . | .
CS(=O)(=O)Nc1ccccc1C(=O)Nc1cc(Cl)cc(Cl)c1 | -3.8% | 8.91µM* | -56.7%[10 µM] | -8.1% | 1.2%
Cc1cc(C)c(NC(=O)CCn2c(=O)c3cccn3c3ccccc32)c(C)c1 | -22.3% | . | . | 9.2% | -9.5%
Cc1ccc(-c2cc(O)cc3sc(=O)oc23)cc1C | 15.8µM*[quencher] | 31.0%[9.22 µM] | 19.4%[10 µM] | 22.4µM* | ?
COc1cccc(C(=O)NC(=S)Nc2ccc(N3CCCC3)cc2)c1 | ? | 9.8% | -12.3% | 11.2% | 11.2µM*
Cn1nc(-c2ccccc2)cc1NC(=O)Nc1ccc(C(C)(C)C)cc1 | 12.6µM*[quencher] | 16.9%[9.22 µM] | -0.9%[10 µM] | 28.2µM* | -0.3%
Cc1ccc2nc(Cl)c3cc(C(=O)NC4CCCCC4)sc3c2c1 | -2.7% | . | . | 2.8% | 3.8%
O=C(Nc1ccccc1)Nc1nnc(CSCc2ccccc2Cl)s1 | ? | ? | 5.1%[10 µM] | 10µM* | 21.4%
COC(=O)c1cc(N=Nc2c(C)[nH]c3ccccc23)cc(C(=O)OC)c1 | ? | -27.4%[9.22 µM] | 3.4%[10 µM] | 2.3% | ?
Cc1ccc(O)c(C=Nc2cc(C)ccc2O)c1 | -10.2% | ? | . | -3.4% | ?
O=C1OC(c2ccccc2)=N/C1=C\C=C\c1ccco1 | -12.3% | 11.1%[9.22 µM] | -6.5%[10 µM] | -4.4% | 14.1µM*
O=C(O)C1Nc2c(O)cc(Cl)c([N+](=O)[O-])c2C2C=CCC12 (stereo not given) | 7.08µM*[quencher] | -7.2% | 39.2%[10 µM] | 14.1µM* | 7.94µM*
CCOC(=O)CCCSc1nnc(CCCCCN2C(=O)c3cccc4cccc(c34)C2=O)o1 | -0.2% | ? | 2.51µM* | -5.6% | 8.3%
C/C(=N\NC(=O)c1ccc(-c2ccccc2)cc1)C1C(=O)c2ccccc2C1=O | -10.8% | 5.6%[9.22 µM] | 2.4%[10 µM] | 4.8%[2.34 µM] | -11.1%
C[C@@H](C[C@@H](O)[C@H](O)C(C)(C)O)[C@@H]1CC[C@]2(C)C3=CC[C@H]4C(C)(C)C(=O)CC[C@]4(C)[C@H]3CC[C@@]12C | -20.1% | 35.5µM* | . | -7.1% | ?
CCC(CC)C(=O)Nc1nnc(S(=O)(=O)N2CCc3ccccc32)s1 | -25.9% | . | . | 1.9% | ?
COc1cc(NC(=O)CCc2c(C)nc3nc(-c4cc(OC)cc(OC)c4)nn3c2C)cc(OC)c1 | ? | . | . | -12.2% | ?
COc1ccc(-c2ccc(CNc3ccc4[nH]c(=O)[nH]c4c3)o2)cc1Cl | ? | . | . | 13.2% | ?
CCN(CC)c1ccc(C(=O)N/N=C(\C)c2ccc(O)cc2)cc1 | -14.7% | 27.3% | . | 1.5% | ?
O=C(Nc1cccc(Cl)c1)Nc1cccc(Cl)c1 | -21.6% | ? | ? | ? | -10.2%
CCOC(=O)c1sc(NC(=O)CSc2nnc(Cc3ccccc3)o2)c(C#N)c1C | ? | -12.9% | -20.5% | ? | 28.2µM*
CCOC(=O)/C(=N/Nc1ccccc1)Sc1nnnn1-c1ccc(C)cc1 | 2.0% | 27.4% | 22.8%[10 µM] | -0.5% | -1.2%
Nc1c(C(=O)Nc2ccc(Cl)cc2F)sc2nc(-c3cccs3)ccc12 | 2.24µM*[quencher] | . | . | -12.4% | ?
Cn1c(=O)c2cc(S(=O)(=O)N3CCOCC3)ccc2n(C)c1=O | 5.8% | -16.9% | 15.8µM* | 4.8% | -1.1%
CC1=CC(=C(c2ccc(N)cc2)c2ccc(N)cc2)C=CC1=N | . | 7.94µM* | -61.8% | . | .
